# According to PubChem BioAssay AID1159580 (chemical genetic matrix, 2015):
# “And” between values parts separate entries of the source, which are not always exact repeats. Equal entries are not always repeated. The campaign covered roughly 5,500 compounds. About 2,000 (36%) were called active. Another 18% or so got no clear call; they are omitted. Some of the results follow. Values without a mark were called inactive. No stated cut-off is given here; in the data, active means normalized growth mostly below about 0.91 (no sharp cut-off); inconclusive means no clear call, values can overlap the other calls; inactive means mostly above about 0.92.
# Assay: chemical genetic growth profiling, strain panel (AID 1159580);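 further: tested at 20 µM; growth read once vehicle control cultures reached saturation at 30 °C; 1 = growth at the plate median or of vehicle wells; lower values mean less growth of the strain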
# Details: S. cerevisiae deletion strains, growth OD
smiles,measurement,setting,value
COc1c(O)cc2c(-c3ccccc3)cc(=O)oc2c1OC,normalized growth,"locus YAL021C, strain ccr4, active compounds read low",0.994
same,normalized growth,"locus YAL026C, strain drs2, active compounds read low",1.01
same,normalized growth,"locus YAL030W, strain snc1, active compounds read low",0.992
same,normalized growth,"locus YBL061C, strain skt5, active compounds read low",1.01
same,normalized growth,"locus YBR009C, strain hhf1, active compounds read low",0.994
same,normalized growth,"locus YBR021W, strain FUR4, active compounds read low",0.982
same,normalized growth,"locus YBR023C, strain chs3, active compounds read low",0.994
same,normalized growth,"locus YBR171W, strain sec66, active compounds read low",1.01
same,normalized growth,"locus YBR229C, strain ROT2, active compounds read low",0.995
same,normalized growth,"locus YBR231C, strain swc5, active compounds read low",1
same,normalized growth,"locus YBR279W, strain paf1, active compounds read low",0.995
same,normalized growth,"locus YCL011C, strain gbp2, active compounds read low",0.995
same,normalized growth,"locus YCL016C, strain dcc1, active compounds read low",0.993
same,normalized growth,"locus YCL029C, strain bik1, active compounds read low",0.964
same,normalized growth,"locus YCL061C, strain MRC1, active compounds read low",0.994
same,normalized growth,"locus YCL069W, strain vba3, active compounds read low",1.01
same,normalized growth,"locus YCR088W, strain abp1, active compounds read low",0.995
same,normalized growth,"locus YDL005C, strain med2, active compounds read low",0.99
same,normalized growth,"locus YDL035C, strain GPR1, active compounds read low",1.05
same,normalized growth,"locus YDL040C, strain nat1, active compounds read low",0.997
same,normalized growth,"locus YDL074C, strain BRE1, active compounds read low",1.01
same,normalized growth,"locus YDL101C, strain DUN1, active compounds read low",0.99
same,normalized growth,"locus YDL134C, strain PPH21, active compounds read low",1.03
same,normalized growth,"locus YDL185W, strain tfp1, active compounds read low",0.95
same,normalized growth,"locus YDL192W, strain arf1, active compounds read low",0.988
same,normalized growth,"locus YDR001C, strain nth1, active compounds read low",0.987
same,normalized growth,"locus YDR069C, strain doa4, active compounds read low",1.02
same,normalized growth,"locus YDR101C, strain arx1, active compounds read low",1.01
same,normalized growth,"locus YDR137W, strain rgp1, active compounds read low",0.889
same,normalized growth,"locus YDR159W, strain sac3, active compounds read low",0.999
same,normalized growth,"locus YDR162C, strain NBP2, active compounds read low",1.01
same,normalized growth,"locus YDR195W, strain ref2",0.989
same,normalized growth,"locus YDR297W, strain sur2, active compounds read low",1.02
same,normalized growth,"locus YDR318W, strain mcm21, active compounds read low",0.973
same,normalized growth,"locus YDR334W, strain swr1, active compounds read low",1
same,normalized growth,"locus YDR335W, strain msn5, active compounds read low",0.995
same,normalized growth,"locus YDR388W, active compounds read low",0.984
same,normalized growth,"locus YDR392W, strain spt3, active compounds read low",0.848
same,normalized growth,"locus YDR502C, strain sam2, active compounds read low",0.955
same,normalized growth,"locus YEL003W, strain gim4, active compounds read low",1.02
same,normalized growth,"locus YEL037C, strain rad23, active compounds read low",1
same,normalized growth,"locus YEL061C, strain CIN8 (second series), active compounds read low",0.995
same,normalized growth,"locus YER015W, strain faa2, active compounds read low",0.997
same,normalized growth,"locus YER016W, strain bim1, active compounds read low",1
same,normalized growth,"locus YER110C, active compounds read low",0.968
same,normalized growth,"locus YER111C, strain swi4, active compounds read low",0.997
same,normalized growth,"locus YER155C, strain BEM2 (second series), active compounds read low",1.02
same,normalized growth,"locus YER155C, strain BEM2, active compounds read low",0.989
same,normalized growth,"locus YER167W, strain BCK2, active compounds read low",0.988
same,normalized growth,"locus YFR010W, strain ubp6, active compounds read low",1.02
same,normalized growth,"locus YGL078C, strain dbp3, active compounds read low",1
same,normalized growth,"locus YGL086W, strain mad1, active compounds read low",0.996
same,normalized growth,"locus YGL167C, strain pmr1, active compounds read low",0.971
same,normalized growth,"locus YGL173C, strain kem1, active compounds read low",1.01
same,normalized growth,"locus YGL227W, strain vid30, active compounds read low",0.996
same,normalized growth,"locus YGL240W, strain doc1, active compounds read low",1.02
same,normalized growth,"locus YGL248W, strain PDE1, active compounds read low",1.02
same,normalized growth,"locus YGL253W, strain hxk2, active compounds read low",1.02
same,normalized growth,"locus YGR135W, strain pre9, active compounds read low",0.954
same,normalized growth,"locus YGR252W, strain gcn5, active compounds read low",1.06
same,normalized growth,"locus YHR013C, strain ard1, active compounds read low",0.978
same,normalized growth,"locus YHR027C, strain rpn1, active compounds read low",0.987
same,normalized growth,"locus YHR030C, strain SLT2, active compounds read low",0.993 and 1.06
same,normalized growth,"locus YHR079C, strain IRE1 (second series), active compounds read low",0.959
same,normalized growth,"locus YHR079C, strain IRE1, active compounds read low",1.05
same,normalized growth,"locus YHR094C, strain hxt1, active compounds read low",0.983
same,normalized growth,"locus YHR129C, strain ARP1, active compounds read low",1.01
same,normalized growth,"locus YHR142W, strain chs7, active compounds read low",0.965
same,normalized growth,"locus YHR200W, strain rpn10, active compounds read low",0.986
same,normalized growth,"locus YIL066C, strain RNR3, active compounds read low",1
same,normalized growth,"locus YIL073C, strain SPO22, active compounds read low",0.905
same,normalized growth,"locus YIL125W, strain kgd1, active compounds read low",0.992
same,normalized growth,"locus YIR030C, strain dcg1, active compounds read low",0.957
same,normalized growth,"locus YJL092W, strain hpr5, active compounds read low",0.991
same,normalized growth,"locus YJL095W, strain BCK1 (second series), active compounds read low",0.999
same,normalized growth,"locus YJL095W, strain BCK1, active compounds read low",1.11 and 1.04
same,normalized growth,"locus YJL115W, strain asf1, active compounds read low",0.995
same,normalized growth,"locus YJL129C, strain trk1, active compounds read low",0.948
same,normalized growth,"locus YJL134W, strain LCB3, active compounds read low",0.993
same,normalized growth,"locus YJL154C, strain vps35, active compounds read low",0.985
same,normalized growth,"locus YJL164C, strain tpk1, active compounds read low",0.974
same,normalized growth,"locus YJL166W, strain qcr8, active compounds read low",0.999
same,normalized growth,"locus YJL168C, strain set2, active compounds read low",0.965
same,normalized growth,"locus YJL187C, strain SWE1 (second series), active compounds read low",1
same,normalized growth,"locus YJL187C, strain SWE1, active compounds read low",0.989
same,normalized growth,"locus YJR043C, strain POL32, active compounds read low",1.04
same,normalized growth,"locus YJR066W, strain TOR1, active compounds read low",0.984
same,normalized growth,"locus YKL009W, strain mrt4, active compounds read low",0.996
same,normalized growth,"locus YKL068W, active compounds read low",0.985
same,normalized growth,"locus YKL085W, strain MDH1 (second series), active compounds read low",0.973
same,normalized growth,"locus YKL085W, strain MDH1, active compounds read low",0.973
same,normalized growth,"locus YKL160W, strain elf1, active compounds read low",0.983
same,normalized growth,"locus YKL190W, strain CNB1, active compounds read low",0.99
same,normalized growth,"locus YKR001C, strain vps1, active compounds read low",0.946
same,normalized growth,"locus YKR026C, strain gcn3, active compounds read low",1
same,normalized growth,"locus YKR091W, strain srl3, active compounds read low",0.995
same,normalized growth,"locus YLL001W, strain dnm1, active compounds read low",0.962
same,normalized growth,"locus YLL026W, active compounds read low",1
same,normalized growth,"locus YLL041C, strain sdh2, active compounds read low",0.998
same,normalized growth,"locus YLR027C, strain aat2, active compounds read low",1
same,normalized growth,"locus YLR039C, strain RIC1, active compounds read low",0.979
same,normalized growth,"locus YLR058C, strain SHM2, active compounds read low",1.01
same,normalized growth,"locus YLR102C, strain apc9, active compounds read low",0.983
same,normalized growth,"locus YLR113W, strain HOG1, active compounds read low",1.03
same,normalized growth,"locus YLR221C, strain rsa3, active compounds read low",1.04
same,normalized growth,"locus YLR258W, strain gsy2, active compounds read low",1.01
same,normalized growth,"locus YLR262C, strain YPT6 (second series), active compounds read low",0.878
same,normalized growth,"locus YLR268W, strain sec22, active compounds read low",0.975
same,normalized growth,"locus YLR320W, strain mms22, active compounds read low",1.02
same,normalized growth,"locus YLR330W, strain CHS5, active compounds read low",0.985
same,normalized growth,"locus YLR342W, strain FKS1, active compounds read low",1
same,normalized growth,"locus YLR357W, strain rsc2, active compounds read low",0.95
same,normalized growth,"locus YLR370C, strain arc18, active compounds read low",0.99
same,normalized growth,"locus YLR371W, strain rom2, active compounds read low",0.97
same,normalized growth,"locus YLR384C, strain iki3, active compounds read low",0.988
same,normalized growth,"locus YLR418C, strain cdc73, active compounds read low",0.948
same,normalized growth,"locus YML016C, strain PPZ1, active compounds read low",1
same,normalized growth,"locus YML032C, strain rad52, active compounds read low",0.995
same,normalized growth,"locus YML120C, strain ndi1, active compounds read low",0.966
same,normalized growth,"locus YML124C, strain tub3, active compounds read low",0.971
same,normalized growth,"locus YMR058W, strain fet3, active compounds read low",1.01
same,normalized growth,"locus YMR078C, strain ctf18, active compounds read low",0.961
same,normalized growth,"locus YMR125W, strain sto1, active compounds read low",0.973
same,normalized growth,"locus YMR129W, active compounds read low",0.995
same,normalized growth,"locus YMR205C, strain PFK2, active compounds read low",0.936
same,normalized growth,"locus YMR223W, strain ubp8, active compounds read low",0.978
same,normalized growth,"locus YMR231W, strain pep5, active compounds read low",0.995
same,normalized growth,"locus YMR263W, strain SAP30, active compounds read low",0.989
same,normalized growth,"locus YMR307W, strain GAS1, active compounds read low",1.67 [resistant] (active)
same,normalized growth,"locus YNL067W, strain RPL9B, active compounds read low",1.01
same,normalized growth,"locus YNL071W, strain lat1, active compounds read low",0.993
same,normalized growth,"locus YNL128W, strain TEP1, active compounds read low",1
same,normalized growth,"locus YNL153C, strain GIM3, active compounds read low",1
same,normalized growth,"locus YNL183C, strain NPR1, active compounds read low",0.994
same,normalized growth,"locus YNL209W, strain ssb2, active compounds read low",0.991
same,normalized growth,"locus YNL233W, strain BNI4, active compounds read low",1.01
same,normalized growth,"locus YNL248C, strain rpa49, active compounds read low",1.03
same,normalized growth,"locus YNL250W, strain rad50, active compounds read low",0.915
same,normalized growth,"locus YNL271C, strain bni1, active compounds read low",0.973
same,normalized growth,"locus YNL298W, strain CLA4, active compounds read low",1.01
same,normalized growth,"locus YNL307C, strain MCK1, active compounds read low",0.95
same,normalized growth,"locus YNL322C, strain KRE1 (second series), active compounds read low",0.982
same,normalized growth,"locus YNR049C, strain mso1, active compounds read low",1.01
same,normalized growth,"locus YNR052C, strain pop2, active compounds read low",0.99
same,normalized growth,"locus YOL012C, strain htz1",1.04
same,normalized growth,"locus YOL147C, strain pex11, active compounds read low",0.968
same,normalized growth,"locus YOR001W, strain rrp6, active compounds read low",1.02
same,normalized growth,"locus YOR061W, strain CKA2, active compounds read low",1
same,normalized growth,"locus YOR069W, strain VPS5, active compounds read low",0.994
same,normalized growth,"locus YOR070C, strain gyp1, active compounds read low",0.999
same,normalized growth,"locus YOR080W, strain dia2, active compounds read low",1.02
same,normalized growth,"locus YOR083W, strain WHI5, active compounds read low",0.984
same,normalized growth,"locus YOR106W, strain vam3, active compounds read low",0.967
same,normalized growth,"locus YOR136W, strain idh2, active compounds read low",0.977
same,normalized growth,"locus YOR144C, strain elg1, active compounds read low",0.989
same,normalized growth,"locus YOR184W, strain ser1, active compounds read low",1.03
same,normalized growth,"locus YOR231W, strain MKK1, active compounds read low",1.06
same,normalized growth,"locus YOR265W, strain rbl2, active compounds read low",0.987
same,normalized growth,"locus YOR270C, strain vph1, active compounds read low",1.01
same,normalized growth,"locus YOR290C, strain snf2, active compounds read low",0.967
same,normalized growth,"locus YOR316C, strain cot1, active compounds read low",0.962
same,normalized growth,"locus YPL051W, strain arl3, active compounds read low",1.02
same,normalized growth,"locus YPL055C, strain LGE1, active compounds read low",1.06
same,normalized growth,"locus YPL078C, strain atp4, active compounds read low",0.969
same,normalized growth,"locus YPL106C, strain sse1, active compounds read low",0.983
same,normalized growth,"locus YPL240C, strain hsp82, active compounds read low",1
same,normalized growth,"locus YPL256C, strain CLN2, active compounds read low",1.02
same,normalized growth,"locus YPR119W, strain clb2, active compounds read low",0.947
same,normalized growth,"locus YPR141C, strain kar3, active compounds read low",0.968
same,normalized growth,"locus YPR163C, strain tif3, active compounds read low",0.98
same,normalized growth,"locus YPR167C, strain met16, active compounds read low",0.968
same,normalized growth,"strain wtn01, active compounds read low",0.991
